# Compound activity deposited in PubChem by The Scripps Research Institute Molecular Screening Center.
# This is a sample that favours compounds with a hit; in the whole collection about 2.5% have one here.
# UHRF1 MBD2 ctr: UHRF1 methylated DNA binding inhibitors, primary screen, counter-screen for MBD2 inhibitor project, biochemical, TR-FRET, human UHRF1, single concentration | E3 ubiquitin-protein ligase UHRF1 (Homo sapiens), Q96T88 | UHRF1 binding to methylated oligo | inhibition, % at 4.4 µM | actives 0.75% (n = 370,000) | AID 687016, 2013; in the data active = inhibition above about 21%;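 also: UHRF1 SRA domain binding a hemimethylated CpG hairpin DNA probe; 0% = median of test compound wells and 100% = reference inhibitor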
# Target sequence (Q96T88 whole entry, looked up, the tested form may be a part): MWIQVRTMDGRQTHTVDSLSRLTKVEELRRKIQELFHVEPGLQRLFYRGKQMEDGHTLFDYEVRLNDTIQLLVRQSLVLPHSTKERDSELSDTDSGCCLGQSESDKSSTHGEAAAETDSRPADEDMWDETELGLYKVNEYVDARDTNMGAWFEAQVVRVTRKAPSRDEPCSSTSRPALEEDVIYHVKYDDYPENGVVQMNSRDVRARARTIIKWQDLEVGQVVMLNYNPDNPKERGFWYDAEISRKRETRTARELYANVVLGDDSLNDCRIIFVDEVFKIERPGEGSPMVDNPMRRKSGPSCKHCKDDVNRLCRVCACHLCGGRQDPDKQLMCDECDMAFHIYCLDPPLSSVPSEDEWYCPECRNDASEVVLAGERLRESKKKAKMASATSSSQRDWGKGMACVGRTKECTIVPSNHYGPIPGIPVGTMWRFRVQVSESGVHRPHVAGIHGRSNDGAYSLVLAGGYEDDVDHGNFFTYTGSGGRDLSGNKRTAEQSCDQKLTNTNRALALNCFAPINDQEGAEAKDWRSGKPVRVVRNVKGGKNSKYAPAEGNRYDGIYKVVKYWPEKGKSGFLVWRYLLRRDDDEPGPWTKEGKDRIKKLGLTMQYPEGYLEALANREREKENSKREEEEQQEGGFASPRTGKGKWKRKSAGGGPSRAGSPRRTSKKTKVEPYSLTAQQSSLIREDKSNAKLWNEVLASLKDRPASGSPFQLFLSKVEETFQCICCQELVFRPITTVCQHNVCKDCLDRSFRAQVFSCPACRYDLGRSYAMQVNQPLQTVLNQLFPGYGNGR
# LEDGF integ inh: blockers of LEDGF/p75-dependent integrase strand transfer – biochemical, TR-FRET, high throughput, primary screen; HIV-1 integrase (with human LEDGF/p75); TR-FRET IN-LEDGF/p75 DNA integration, Eu/Cy5; inhibition, % at 3.7 µM; actives 0.64% (n = 370,000);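 active = inhibition above the screen-wide mean plus 3 SD, cut at about 13% in these data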;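 also: signal is the Cy5 over europium emission ratio at 671 and 618 nm; 0% = plate median of compound wells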
# MBD2 DNA inh: inhibitors of MBD2 binding to methylated DNA, primary screen, biochemical, TR-FRET, DNA-binding domain, human. Methyl-CpG-binding domain protein 2 (Homo sapiens), Q9UBB5. MBD2 binding to methylated oligonucleotide. inhibition, % at 4.4 µM. actives 0.31% (n = 370,000). AID 686964, 2013; in the data active = inhibition above about 13%
# PRMT1 inh: PRMT1 methyltransferase inhibitors, primary screen, biochemical, fluorescence polarization | AID 652257, 2013 | recombinant PRMT1, activity-based probe fluorescence polarization | Protein arginine N-methyltransferase 1 (Homo sapiens), Q99873 | actives 1.3% (n = 370,000) | inhibition, % at 2.79 µM;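 active = inhibition above about 21% made by adding two undisclosed values, limit read from the data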
# PRMT1 inh conf: PRMT1 methyltransferase inhibitors, confirmation, biochemical, fluorescence polarization, triplicate; shares compounds with PRMT1 inh; recombinant His-PRMT1, activity-based probe fluorescence polarization; AID 687036, 2013; actives 42% (n = 3,300); inhibition, % at 2.79 µM;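 active = mean inhibition across replicates above the hit cutoff derived for the earlier primary screen, cut at about 22% in these data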
# An asterisk follows results filed as active; nt = not tested or not shown.
SMILES,UHRF1 MBD2 ctr,LEDGF integ inh,MBD2 DNA inh,PRMT1 inh,PRMT1 inh conf
O=c1ccc(=O)n(-c2ccccc2)[nH]1,-4,2,-3,9,nt
COc1ccccc1CNS(=O)(=O)c1ccc(-n2cnnn2)c(C)c1,-1,-1,4,1,nt
Cc1cc(C)c(Cn2cnc(-c3ccc([N+](=O)[O-])cc3)c2)c(C)c1,3,2,-7,46*,-6
O=C(COC(=O)c1ccc(Sc2ncn[nH]2)c([N+](=O)[O-])c1)Nc1ccc(Cl)c(Cl)c1,0,-1,-1,-6,nt
Cc1csc(=O)n1CCC(=O)OCC(=O)Nc1cc([N+](=O)[O-])ccc1Cl,0,4,-2,4,nt
COc1ccccc1OCC(=O)Nc1nnc(-c2ccco2)s1,10,11,1,73*,2
COc1ccc(CNC(=O)c2sc3nc(C)c(Cl)c(C)c3c2N)cc1,-3,1,-7,9,nt
Cc1ccc(S(=O)(=O)NNC(=S)NC(=O)c2ccc([N+](=O)[O-])cc2)cc1,2,-1,-2,8,nt
CCOC(=O)c1c(NC(=S)Nc2ccccc2)sc2c1CC(C)(C)SC2,-2,-2,2,1,nt
O=C(CSC1=NCCN1)Nc1cccc(C(F)(F)F)c1,-1,-2,5,52*,35*
CN1C(=O)NC(c2ccccc2[N+](=O)[O-])C2=C1CC(C)(C)CC2=O (configuration not stated),-6,4,-4,18,nt
Cc1nnc(NC(=O)CSc2nnc(CNC(=O)c3ccccc3)o2)s1,5,2,4,5,nt
CNC(=S)N(Cc1ccco1)Cc1cc2cc(OC)ccc2[nH]c1=O,7,3,-4,4,nt
O=C1C=C(O)c2cccc3cccc1c23,-7,3,-16,48*,9
CC1(OC(=O)CCc2ccccc2)C(=O)C=C2C=C(c3ccc(C#N)cc3)N(Cc3ccco3)C=C2C1=O (configuration not stated),14,17*,-2,28*,10
O=C(c1cn(Cc2ccccc2)nc1-c1cccnc1)N1CCc2ccccc2C1,1,-7,-3,1,nt
CC(=Nc1ccc(O)cc1)c1sc2ccccc2c1O,-8,2,-5,27*,13
Nc1nc(=S)c2[nH]c(=S)[nH]c2[nH]1,-3,-5,-10,14,nt
CCOC(=O)Cc1nn(CC)c(=O)c2ccccc12,-1,-4,0,0,nt
Nc1cccc2cc(S(=O)(=O)O)ccc12,47*,39*,6,34*,17
COc1ccccc1NS(=O)(=O)c1cc(NC(=O)c2sccc2C)ccc1N1CCCC1,-3,2,-4,66*,84*
Cc1ccc(NCc2nnc(SCC(=O)Nc3cc(C)on3)n2C)cc1,2,-3,6,2,nt
Cc1ccc(N2CSC3=C(C#N)C(c4cccs4)CC(=O)N3C2)cc1 (configuration not stated),-3,6,1,52*,34*
O=C(O)/C(=C/c1ccco1)NC(=O)c1ccc(Br)o1,9,12,3,29*,4
O=C(Cn1cncn1)c1ccccc1,2,7,-3,0,nt
SMILES,UHRF1 MBD2 ctr,LEDGF integ inh,MBD2 DNA inh,PRMT1 inh,PRMT1 inh conf
Cc1cc2nc(/N=C(\N)NC(=O)N3c4ccccc4Sc4ccccc43)nc(C)c2cc1C,9,3,4,6,nt
O=C(CCN1CCC(c2ccccc2)C1)c1ccc2c(c1)OCCO2 (configuration not stated),1,0,3,36*,19
CN(C)CCCN1C(=O)c2cccc3c(Br)ccc(c23)C1=O,2,3,10,38*,10
Cc1ccc(-c2nnc(SCC(=O)Nc3ccc(-c4nc5ccc(C)cc5s4)cc3)n2Cc2ccco2)cc1,3,0,3,34*,22*
O=c1[nH]sc2ccccc12,-2,-4,3,72*,86*
CCOC(=O)C1CC2=C(CCCC2=O)NC1=O (configuration not stated),-2,-2,-3,6,nt
CN(Cc1ccccc1C#N)S(=O)(=O)c1cccs1,4,-2,0,-2,nt
C=CCn1cnc2c(nnn2Cc2ccc(F)cc2)c1=O,3,-2,-4,-2,nt
COc1ccc(OC)c(C(=O)N2CCC(CCC(=O)NC3CC3)CC2)c1,-2,3,-2,0,nt
Cc1nc(SCc2ccc(O)c([N+](=O)[O-])c2)c([N+](=O)[O-])[nH]1,-1,-2,-5,35*,-3
COC(=O)c1ccc2c(=O)n(CCN3CCOCC3)c(SCC(=O)Nc3ccccc3Cl)nc2c1,0,2,1,27*,48*
Oc1ccc(CNc2cccnc2)c2cccnc12,-5,-2,0,39*,34*
O=C(CCCCCn1c(SCc2ccncc2)nc2ccccc2c1=O)NCc1ccco1,-1,5,-1,46*,9
Cc1cc(C)nc(Sc2nc(Cl)nc(N(c3ccccc3)c3ccccc3)n2)n1,5,5,4,59*,10
COCCSc1ccccc1C(=O)Nc1cc(C)on1,2,-2,2,26*,22*
COC(=O)C(NNc1ccc(F)cc1)(NC(=O)c1ccccc1)C(F)(F)F (configuration not stated),-1,-3,-1,1,nt
C[C@@H]1[C@@H](Sc2ccccc2)CC(=O)O[C@@H]1c1ccc(-c2ccccc2)cc1,-1,1,-6,1,nt
O=C(NCCc1ccccc1Cl)C1CCC(=O)N(Cc2ccc(Cl)cc2)C1 (configuration not stated),1,1,-3,-3,nt
N#CC1=C(N)Oc2ccc3ccc(O)cc3c2C1c1ccsc1 (configuration not stated),11,3,2,83*,16
CC(C)(C)c1ccc(Cn2cnc(-c3ccc([N+](=O)[O-])cc3)c2)cc1,-2,-4,-3,2,nt
C#CCN1C(=O)S/C(=C\c2ccc(-c3ccc(Cl)c(C(=O)O)c3)o2)C1=O,9,-3,3,15,nt
O=C(c1ccc(-c2ccccc2Cl)o1)N1CCN(S(=O)(=O)c2cccs2)CC1,-1,6,-5,7,nt
Cc1nc2scc(-c3ccccc3)c2c(=O)n1N=C1C=CC(=O)C=C1,-7,6,-1,90*,94*
